Records with an inconclusive call do not appear. The call rests on the fitted dose curve; in most records, active means well fitted curve in the direction sought with a large enough effect; inconclusive means small, poorly fitted or top-dose-only effect, or another doubt; inactive means no such curve, though single readings can be large or run the other way.
The compounds below were run against Pyruvate kinase PKM (Homo sapiens) (UniProt P14618) (assay: Secondary LDH Assay for Activators of Human Pyruvate Kinase M1 Isoform: for Probe SAR). Details: purified hPK-M1, LDH-coupled NADH fluorescence kinetic; series mostly up to 58.2 µM; activity change, negative = inhibition: at the top concentration.
Summary of the method: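 10 nM hPK-M1 coupled to 1 uM LDH, with 0.1 mM PEP, 4.0 mM ADP, 0.2 mM NADH, 50 mM Tris pH 8.0, 200 mM KCl, 15 mM MgCl2 (final). NADH fluorescence depletion followed kinetically 3-6 min; initial rates normalized to uninhibited controls.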
Further: % of control where 0% means no effect.

Chain of Pyruvate kinase PKM (Homo sapiens) (P14618 whole entry, looked up, canonical isoform): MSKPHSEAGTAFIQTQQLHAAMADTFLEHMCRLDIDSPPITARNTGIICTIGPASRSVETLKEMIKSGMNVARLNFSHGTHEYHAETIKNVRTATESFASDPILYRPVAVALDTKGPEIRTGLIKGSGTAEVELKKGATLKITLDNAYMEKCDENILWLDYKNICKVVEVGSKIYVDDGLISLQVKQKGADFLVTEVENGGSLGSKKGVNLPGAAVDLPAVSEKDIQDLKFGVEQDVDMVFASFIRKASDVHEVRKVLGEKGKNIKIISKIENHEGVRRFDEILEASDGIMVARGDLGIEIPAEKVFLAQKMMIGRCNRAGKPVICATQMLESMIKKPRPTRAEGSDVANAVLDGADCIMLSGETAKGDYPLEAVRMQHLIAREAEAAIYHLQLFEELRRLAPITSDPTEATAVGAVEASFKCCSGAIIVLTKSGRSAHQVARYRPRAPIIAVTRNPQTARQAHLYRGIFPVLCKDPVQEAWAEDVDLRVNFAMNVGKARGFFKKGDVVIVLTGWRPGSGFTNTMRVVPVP

Activity change, negative = inhibition, inactive:
Fc1ccccc1-c1ccc(-c2nc3ccc(Cl)cn3c2Nc2ccc(Cl)cc2)o1 13.2%
O=C1CCc2cc(S(=O)(=O)Nc3cccc(Cl)c3)ccc2N1 -3.53%
Cc1nc(-c2ccc(S(=O)(=O)Nc3ccc(C)c(C)c3)s2)cs1 19.5%
N#Cc1cccc(NS(=O)(=O)c2ccc3c(c2)CCC(=O)N3)c1 -1.28%
Cc1ccc(N2C(=O)c3ccccc3C2=O)c(C)c1 -3.72%
O=C1CCc2cc(Cl)c(S(=O)(=O)Nc3ccc(Cl)c(Cl)c3)cc2N1 2.94%
O=C1CCc2cc(S(=O)(=O)Nc3ccccc3Cl)ccc2N1 -4.68%
O=C1CCc2cc([S+](=O)([O-])Nc3ccc(N[S+](=O)([O-])c4ccc5c(c4)CCC(=O)N5)cc3)ccc2N1 -2.5%
Cc1ccccc1OC1=NS(=O)(=O)c2ccccc21 2.65%
CC(=O)N1CCCc2cc(S(=O)(=O)Nc3ccc(C)c(C)c3)ccc21 3.31%
Cc1ccc(Nc2c(-c3ccc(C)o3)nc3ccccn23)cc1 -25.5%
O=C1CCc2cc(S(=O)(=O)Nc3ccccn3)ccc2N1 -5.19%
O=C1c2ccccc2C(=O)N1Cc1cccnc1 -1.54%
CSc1cc2c(s1)c1cnn(Cc3cccc(N)c3)c(=O)c1n2C -11.2%
Cc1ccc(NS(=O)(=O)c2cc3c(cc2-c2cn[nH]c2)NC(=O)CO3)cc1C 16.9%
Cc1ccc(NS(=O)(=O)c2cc3c(cc2C)OCC(=O)N3)cc1C 1.24%
O=C1CCc2cc(S(=O)(=O)Nc3ccc(Cl)cc3)ccc2N1 -4.92%
Cc1ccc(NS(=O)(=O)c2ccc3ccccc3c2)cc1C 15.8%
Cc1ccc(NS(=O)(=O)c2ccc3c(c2)oc(=O)n3C)cc1C 9.95%
Cc1ccc(NS(=O)(=O)c2cc3c(cc2-c2ccco2)NC(=O)CO3)cc1C 18.3%
Cc1ccc(OC2=NS(=O)(=O)c3ccccc32)cc1 0.776%
Cc1ccc(NS(=O)(=O)c2ccc3c(c2)C(Cl)(Cl)C(=O)N3)cc1C 16.8%
CSc1cc2c(s1)c1cnn(Cc3cccc(O)c3)c(=O)c1n2C 7.87%
O=C1c2ccccc2C(=O)N1c1ccc(O)cc1 7.32%
O=C1c2ccccc2C(=O)N1c1cccc2ncccc12 -3.84%
Cc1ccc(NS(=O)(=O)c2ccc3[nH]c(=O)[nH]c3c2)cc1C 15.5%
Cc1cc(N2C(=O)c3ccccc3C2=O)n[nH]1 -2.21%
Cc1ccc(N(C)S(=O)(=O)c2ccc3c(c2)CCC(=O)N3)cc1C 0.592%
O=S1(=O)N=C(Oc2ccccc2)c2ccccc21 3.28% [at 82.8 µM]
Cc1ccc(NS(=O)(=O)c2cc3c(cc2/C=C/c2ccccc2)NC(=O)CO3)cc1C 1.26%

— PubChem BioAssay AID2620 (National Center for Advancing Translational Sciences (NCATS), 2010)
